Paper PMC4336329 (PLoS ONE, 2015)
Hit rate of the full screen: of about 310,000 compounds, about 14,000 (4.5%) showed an effect of 50% or more. Effects have a minus sign here. The entries come from a sample that favours strong results as a whole.

The compounds below were run against human ether-à-go-go-related gene (hERG) potassium channel (human, UniProt Q12809) (assay: primary screen, population patch clamp on CHO cells stably expressing hERG; higher = less effect of the substance).
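Note: peak tail current of the secondary pulse compared with the same well before compound.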

human ether-à-go-go-related gene (hERG) potassium channel, sequence (Q12809 whole entry, looked up): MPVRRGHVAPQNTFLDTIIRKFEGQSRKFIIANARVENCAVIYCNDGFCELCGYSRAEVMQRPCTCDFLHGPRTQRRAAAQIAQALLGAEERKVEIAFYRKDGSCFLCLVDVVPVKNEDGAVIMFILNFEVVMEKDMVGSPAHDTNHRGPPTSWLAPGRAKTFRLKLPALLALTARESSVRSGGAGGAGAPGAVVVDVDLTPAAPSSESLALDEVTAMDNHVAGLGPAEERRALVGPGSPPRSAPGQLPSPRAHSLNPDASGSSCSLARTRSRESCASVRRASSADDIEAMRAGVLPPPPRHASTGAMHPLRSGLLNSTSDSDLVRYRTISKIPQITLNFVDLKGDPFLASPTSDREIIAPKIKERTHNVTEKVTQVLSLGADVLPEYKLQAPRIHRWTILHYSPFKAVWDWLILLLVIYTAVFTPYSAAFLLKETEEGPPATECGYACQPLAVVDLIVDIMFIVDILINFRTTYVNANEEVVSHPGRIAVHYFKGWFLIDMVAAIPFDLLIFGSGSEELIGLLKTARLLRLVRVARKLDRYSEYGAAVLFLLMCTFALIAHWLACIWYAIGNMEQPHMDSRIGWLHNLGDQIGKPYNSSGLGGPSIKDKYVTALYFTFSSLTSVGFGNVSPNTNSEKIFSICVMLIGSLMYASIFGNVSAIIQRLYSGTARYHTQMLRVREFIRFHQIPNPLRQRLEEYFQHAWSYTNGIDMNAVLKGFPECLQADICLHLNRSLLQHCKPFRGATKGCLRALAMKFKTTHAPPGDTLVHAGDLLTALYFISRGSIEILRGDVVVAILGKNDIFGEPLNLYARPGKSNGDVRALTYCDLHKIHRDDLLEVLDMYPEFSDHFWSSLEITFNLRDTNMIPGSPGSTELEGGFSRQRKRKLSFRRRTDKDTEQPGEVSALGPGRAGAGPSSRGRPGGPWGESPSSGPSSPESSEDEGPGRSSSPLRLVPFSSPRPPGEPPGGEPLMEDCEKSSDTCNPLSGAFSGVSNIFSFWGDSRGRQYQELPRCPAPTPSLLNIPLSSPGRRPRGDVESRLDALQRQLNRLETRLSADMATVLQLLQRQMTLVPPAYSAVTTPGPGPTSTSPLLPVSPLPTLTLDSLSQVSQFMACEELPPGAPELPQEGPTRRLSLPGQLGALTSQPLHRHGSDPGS

Row | SMILES | hERG current change (%, negative = inhibition) at 10uM
1 | CNCCC(Oc1ccccc1OC)c1ccccc1.Cl (stereo not shown) | -53.5%
2 | CS(=O)(=O)N(CC(=O)Nc1ccc(S(=O)(=O)N2CCOCC2)cc1)c1cccc(F)c1 | -9.72%
3 | O=C(/C=C/c1ccc([N+](=O)[O-])cc1)NCCSCc1ccco1 | -61.3%
4 | COc1ccc(C(=O)NCCc2c[nH]c3ccccc23)cc1S(=O)(=O)N1CCCCC1C (stereo not shown) | -12%
5 | O=C(NCCc1csc(-c2cccc(F)c2)n1)c1ccco1 | -4.61%
6 | CCOC(=O)c1sc(NC(=O)c2ccc3nc[nH]c3c2)nc1C | 8.25%
7 | CCCCN(C)C(=O)c1cc2c(Cl)nc3ccccc3c2s1 | -4.12%
8 | CCc1ccc(-c2cc(C)no2)cc1S(=O)(=O)N1CCN(c2ccc(C(C)=O)cc2)CC1 | -4.32%
9 | O=[N+]([O-])c1cc(/C=N\Nc2ccccn2)ccc1Cl | 18.4%
10 | O=C(O)CCC(=O)Nc1ccccc1C(=O)Nc1ccccc1 | 15.6%
11 | Cc1cc(C)n(-c2nnc(N3CCN(c4ccccc4)CC3)nn2)n1 | -16%
12 | O=C(Nc1ccccc1F)c1ccc2c(c1)CCN2S(=O)(=O)c1ccccc1 | 19.5%
13 | O=C(Nc1ccc(Oc2cccnc2)cc1)C1CCN(Cc2ccccc2)CC1 | -75.1%
14 | CCCOC(=O)c1ccc(NC(=O)/C=C/c2cccs2)cc1 | 0.453%
15 | CCc1ccc(CN2CCC(n3nccc3NC(=O)c3ccccc3Cl)CC2)cc1 | -84.4%
16 | CN1CCN(C(c2ccccc2)c2ccc(Cl)cc2)CC1.Cl (stereo not shown) | -60.9%
17 | Cc1occc1C(=O)N/N=C/c1ccc(-c2cccc([N+](=O)[O-])c2)o1 | 1.37%
18 | Br.CCCCCN1C2=NCCN2c2ccccc21 | -71.4%
19 | COc1ccc(N(CC(=O)N2CCN(Cc3ccccc3)CC2)S(=O)(=O)c2ccccc2)cc1 | -26.3%
20 | COc1ccc(C)cc1NC(=O)C1CCCN1S(=O)(=O)c1ccc2c(c1)CCC(=O)N2 (stereo not shown) | -50.8%
21 | COC(=O)C(CCSC)NC(=O)c1cccc([N+](=O)[O-])c1 (stereo not shown) | -12.1%
22 | O=C(NCc1cccnc1)Nc1ccc(F)cc1F | -4.58%
23 | COc1cccc(-n2c(-c3ccco3)nc3nc4ccccc4nc32)c1 | 18.4%

Row | SMILES | hERG current change (%, negative = inhibition) at 10uM
24 | COCCCn1c(Cc2csc(Nc3ccc(F)cc3)n2)nnc1SCC(N)=O | -5.91%
25 | COc1cccc(-n2c(CNc3ccc(F)cc3)nnc2SCC(N)=O)c1 | -11.8%
26 | Cc1noc(C)c1COC(=O)CN(C)S(=O)(=O)c1ccc(Cl)cc1 | -14.4%
27 | COc1ccc2[nH]c(CN3CCC(n4nccc4NC(=O)C4CC4)CC3)c(C)c2c1 | -63.3%
28 | COc1cc(OC)c(OC)cc1CNCCc1ccc2c(c1)OCO2.O=C(O)C(=O)O | -8.77%
29 | CC(C)=CCN1CCN(Cc2ccc(Oc3ncccn3)cc2)CC1CCO (stereo not shown) | 9.1%
30 | COc1ccccc1-c1c(C)nn2c(N3CCCCCC3)cc(C)nc12 | -8.02%
31 | COCC(C)N1CCC(Oc2ccc(C(=O)NCc3ccccn3)cc2)CC1 (stereo not shown) | 13.1%
32 | O=C(CSc1nc2ccccc2s1)N1N=C(c2cccs2)CC1c1ccc(F)cc1 (stereo not shown) | 0.782%
33 | COC(=O)c1c(C)oc2ccc(NS(=O)(=O)c3cccs3)cc12 | -2.42%
34 | CCOc1ccc2oc(C(=O)NCC3CCCO3)c(C)c2c1 (stereo not shown) | 11%
35 | CCC(C)Nc1nc(-c2cccc(OC)c2O)nc2ccccc12 (stereo not shown) | -5.73%
36 | O=C1CCc2cc(S(=O)(=O)N3CCCC3C(=O)NC3CCCCCCC3)ccc2N1 (stereo not shown) | -50.3%
37 | CCOc1ccc(C2=Nn3cnnc3SC2)cc1 | -14.8%
38 | O=C(c1cc(-c2ccccc2Cl)nc2ccccc12)N1CCC1 | -12.4%
39 | C=CCc1cccc2cc(C(=O)N3CCN(C(=O)OCC)CC3)c(=O)oc12 | -26.9%
40 | COc1ccc2[nH]c3c(NCCN(C(C)C)C(C)C)ncnc3c2c1 | -70.7%
41 | Cc1cc(C)nc(NC(=O)c2ccc([N+](=O)[O-])c(C)c2)n1 | 7.43%
42 | Cn1c(O)c(C=Nc2ccccc2Sc2ccccc2)c(=O)n(C)c1=O | 16.4%
43 | COc1ccc(OC)c(-c2csc(NC(=O)CN3C(=O)C4CCCCC4C3=O)n2)c1 (stereo not shown) | -0.554%
44 | COc1ccc(S(=O)(=O)N2CCC(NC(=O)c3ccccc3)CC2)cc1 | 17.8%
45 | CCC(=O)N(CCc1ccccc1)Cc1cc2cccc(C)c2[nH]c1=O | -14.4%
46 | Cc1ccccc1NC(=O)c1ccc(CN2CCC(Cc3ccccc3)CC2)cc1 | -52.2%

Row | SMILES | hERG current change (%, negative = inhibition) at 10uM
47 | CC1CCN(S(=O)(=O)c2ccc3c(c2)c(=O)c(C(=O)N2CCOCC2)cn3C)CC1 | 13.5%
48 | Cc1cccc(-c2nc(CS(=O)CC(=O)NCC3CCCO3)c(C)o2)c1 (stereo not shown) | -5.24%
49 | O=S(=O)(Nc1cccnc1)c1ccc(F)cc1 | 16.6%
50 | COCCn1c(SCC(=O)Nc2ccc(S(=O)(=O)N3CCOCC3)cc2)nc2ccccc21 | -58.8%
51 | Cc1cc(=O)n2c3ccccc3n(CC(O)CN3CCCC3)c2c1C#N (stereo not shown) | -44.8%
52 | N=C1SCC(=O)N1c1ccc(Cl)cc1 | 8.91%
53 | O=C(C1CCN(C2CCN(C/C(Cl)=C/c3ccccc3)CC2)CC1)N1CCOCC1 | -64.1%
54 | N/C(=N\OC(=O)c1ccccc1Br)c1ccc([N+](=O)[O-])cc1 | -14.4%
55 | O=C(O)C(=O)O.OCCN1CCN(CC(O)COC(c2ccc(F)cc2)c2ccc(F)cc2)CC1 (stereo not shown) | -61.9%
56 | O=C(NCCOc1nc(N2CCCCC2)nc(N2CCOCC2)n1)Nc1ccccc1 | -0.098%
57 | Cc1nc2ccccn2c1C(=O)NC1CCCCC1 | 1.83%
58 | COc1ccc(S(=O)(=O)N2CCN(C)CC2)cc1C | 7.28%
59 | C=CCOCCN(CC)CC | -21.3%
60 | O=C(Nc1ccc(Cl)c([N+](=O)[O-])c1)c1ccc(NCCCN2CCOCC2)c([N+](=O)[O-])c1 | -10.2%
61 | O=C(CSc1nc2ccccc2[nH]1)N1CCN(c2ccc(F)cc2)CC1 | -55.6%
62 | Nc1cccc(-n2cccc2)c1 | 18.5%
63 | CCC(=O)c1ccc2c(c1)OCCO2 | 3.36%
64 | O=C(CN1CCN(Cc2cccc(F)c2)CC1)Nc1ccccc1F | -55.9%
65 | CCOC(=O)c1ccc(NC(=O)NC2CC3CCC(C2)N3Cc2nnnn2Cc2ccco2)cc1 (stereo not shown) | -21.1%
66 | Cc1ccc(-n2nnnc2-c2ccco2)cc1 | -2.37%
67 | Cc1ccc(CNC(=O)C2CCCN(c3cnccn3)C2)cc1 (stereo not shown) | -40%
68 | CCOc1ccccc1-c1nc(CN2CCC(C(=O)N3CCOCC3)CC2)c(C)o1 | -5.13%
69 | CCCCOCCCNC(=O)c1ccc(OC)cc1 | -6.63%

Row | SMILES | hERG current change (%, negative = inhibition) at 10uM
70 | Cc1cccc(C(=O)N2CC3(C)CC2CC(C)(C)C3)c1 (stereo not shown) | 0.368%
71 | COc1ccccc1CN(C)C(=O)c1ccccc1Sc1ccccc1C#N | -25%
72 | CCN(CC)CCCNC(=O)c1ccc2c(Cl)c3c(nc2c1)CCCC3 | -48.7%
73 | CCc1ccc(CN(C)CC(=O)Nc2sccc2C#N)cc1 | -16.4%
74 | CCOc1ccc(CCNC(=O)CS(=O)Cc2nc(-c3ccccc3Cl)oc2C)cc1OCC (stereo not shown) | -10.7%
75 | Fc1ccc(-c2c[nH]c(=S)n2Cc2ccccc2)cc1 | -38%
76 | CCOc1c(C)cnc2c1c(=O)n(Cc1cccc(Cl)c1)c(=O)n2C | -36.1%
77 | O=C(CN(c1cccc(C(F)(F)F)c1)S(=O)(=O)c1ccccc1)N1CCOCC1 | -30.5%
78 | COc1ccc(C(C)=O)cc1CSc1nc2cc(C(=O)O)ccc2c(=O)n1Cc1ccccc1 | 12.7%
79 | CC(NS(=O)(=O)c1ccc(Cl)cc1)C(=O)Nc1ccc2c(c1)OCCO2 (stereo not shown) | -19.4%
80 | COc1ccc(-c2nnc(SCC(N)=O)n2N)cc1 | 6.29%
81 | COC(=O)c1ccc(C(=O)OC)c(NC(=S)N2CCC(N3CCCCC3)CC2)c1 | -15%
82 | O=c1cc(CSc2nc3cc(Cl)ccc3o2)nc2sccn12 | 10.4%
83 | CCn1cc(C(=O)NCCCN2CCCC(C)C2)c(=O)c2cc(S(=O)(=O)N(C)C3CCCCC3)ccc21 (stereo not shown) | -80.1%
84 | CCCCN(CC)CCCNC(=O)c1cc2cc3ccc(C)cc3nc2o1 | -53.4%
85 | O=C(NCc1cccnc1)c1cn(-c2ccccc2)nc1-c1ccccc1 | -24.3%
86 | Cc1cccc(OCC(=O)N2CCN(Cc3ccncc3)CC2)c1.O=C(O)C(=O)O | 8.94%
87 | O=C(C[n+]1cc(-c2ccc(Cl)cc2)n2c1CCCCC2)c1ccccc1.[Br-] | -12.5%
88 | C#CCOCCOCCOCCNc1nc(N2CCN(C(=O)Cn3cc(CCC[NH+]=C(N)N)nn3)CC2)nc(N2CCN(C(=O)[C@H](CCCC[NH3+])n3cc(CCCC)nn3)CC2)n1.[Cl-] | 7.39%
89 | CCN(CC)CCNC(=O)CSc1c2c(nc3cc(Cl)ccc13)CCCC2 | -64.1%
90 | CCOc1cccc(=O)c2c(C)n(CC3CCCO3)c(C)c12 (stereo not shown) | -2.39%
91 | COc1ccc(S(=O)(=O)N2CCC(c3nc4ccccc4[nH]3)CC2)cc1 | 10.3%
